Assays:
[1] = test system: Botulinum neurotoxin type F light chain protease (Clostridium botulinum); assay: Botulinum neurotoxin type F light chain protease inhibition, multiplex microsphere flow cytometry, validation set (AID 588459); details: multiplex microsphere protease substrate cleavage assay, at 10 µM, hits give high values
[2] = molecular target: Botulinum neurotoxin type A (Clostridium botulinum) (UniProt P0DPI0); assay: BoNT/A light chain protease inhibitors, biochemical, multiplex microsphere flow cytometry, validation set (AID 588460); details: at 10 µM, hits give high values
[3] = molecular target: Lethal factor (Bacillus anthracis) (UniProt P15917); assay: Lethal factor protease inhibitors, Bacillus anthracis, multiplex microsphere cleavage assay, validation set (AID 588461); details: flow cytometry, at 10 µM, hits give high values

Measured: inhibition

O=C(O)CCCCCN=C1CCc2ccccc2N1
inactive: [1] 1.6% | [2] -0.4% | [3] 0.8%

O=C1CC(c2ccc(O)cc2)Oc2cc(O)cc(O)c21 (centres undefined)
inactive: [1] -2.6% | [2] -1.8% | [3] -0.4%

COc1ccc([C@@H]2Sc3ccccc3N(CCN(C)C)C(=O)[C@@H]2OC(C)=O)cc1
inactive: [1] -1.7% | [2] 0.1% | [3] 1%

C[N+](C)(C)CCCCCCCCCC[N+](C)(C)C
inactive: [1] -0.3% | [2] -0.8% | [3] -5.3%

CC(NCCc1ccc(O)cc1)C(O)c1ccc(O)cc1 (centres undefined)
inactive: [1] 1.6% | [2] -0.5% | [3] -3.1%

Fc1ccccc1CNCCC(Cc1ccccc1)c1ccc2c(c1)OCO2 (centres undefined)
inactive: [1] -8.9% | [2] -0.6% | [3] 1.9%

CCc1cc2c(C)cc(=O)oc2cc1OC(=O)C1CCCN1C(=O)OC(C)(C)C (centres undefined)
inactive: [1] 0.1% | [2] -1.6% | [3] -1.1%

C=CCOc1ccc(C(=O)CC)cc1OC
inactive: [1] 0.6% | [2] -0.5% | [3] -1.9%

CC(=O)Oc1cc(C(C)C)c(OCCN(C)C)cc1C
inactive: [1] 1.9% | [2] 2% | [3] 0.9%

CCOc1ccc(N2C(=O)CC(NCCNc3ccc([N+](=O)[O-])cn3)C2=O)cc1 (centres undefined)
inactive: [1] 0.9% | [2] 1.6% | [3] -3.4%

NCc1ccccc1COc1ccccc1
inactive: [1] 2.3% | [2] 0.1% | [3] -1.7%

Clc1ccc(Cn2c(CN3CCCC3)nc3ccccc32)cc1
inactive: [1] -2.6% | [2] -1% | [3] -0.3%

CC(C)CC(NC(=O)CNC(=O)C1O[C@@H]2OC(C)(C)O[C@@H]2[C@H]2OC(C)(C)O[C@@H]12)C(=O)O (some centres undefined)
inactive: [1] 2.8% | [2] -2% | [3] 2.8%

O=C(O)[C@H](Cc1ccccc1)NC(=O)N1CCC(Cc2ccccc2)CC1
inactive: [1] 5.5% | [2] 0.9% | [3] -2.3%

O=C(OCC(O)C(O)COC(=O)c1ccccc1)c1ccccc1 (centres undefined)
inactive: [1] -0.4% | [2] 0.6% | [3] 2.1%

O=c1[nH]c(=O)n([C@H]2C[C@H](O)[C@@H](CO)O2)cc1F
inactive: [1] 1.7% | [2] 1.3% | [3] 1.1%

CCn1cc(C(=O)O)c(=O)c2ccc(C)nc21
inactive: [1] 1.3% | [2] -1.5% | [3] -3.9%

COc1ccccc1-c1c(C(F)(F)F)oc2cc(OC(=O)c3ccc([N+](=O)[O-])cc3)ccc2c1=O
inactive: [1] 0.7% | [2] -0.5% | [3] 3.7%

CCC(C)NCCOc1ccc(C(C)(C)c2ccccc2)cc1 (centres undefined)
inactive: [1] -2% | [2] 0.7% | [3] -12.8%

O=C(CN1C(=O)c2ccccc2C1=O)Nc1cccc([N+](=O)[O-])c1
inactive: [1] -5.7% | [2] -0.9% | [3] -2%

COC(=O)c1ccc(COc2ccc3c(C)c(C)c(=O)oc3c2C)o1
inactive: [1] 1.9% | [2] -0.8% | [3] 0.2%

O=C(CS(=O)(=O)Cc1ccccc1)NCc1ccc2c(c1)OCO2
inactive: [1] 1.6% | [2] 0.1% | [3] -6.5%

COc1cc(NC(=O)COc2ccccc2)c(OC)cc1NC(C)=O
inactive: [1] -2.2% | [2] 1.2% | [3] -8.3%

COc1ccc(Cc2noc(CN(C)CCN3CCc4ccccc4C3)n2)cc1OC
inactive: [1] -1.9% | [2] -0.3% | [3] -7.4%

Cc1c(OC(=O)CNC(=O)OC(C)(C)C)ccc2c3c(c(=O)oc12)CCC3
inactive: [1] -2.7% | [2] -0.5% | [3] -2.2%

Oc1ccc(COCc2ccccc2)c2cccnc12
inactive: [1] -2% | [2] -3.5% | [3] -3.1%

O=C(/C=C/c1c[nH]c2ccccc12)c1cccc2ccccc12
inactive: [1] 5.1% | [2] 2.4% | [3] -6.2%

CCOC(=O)c1ccc2[nH]c(C)c(CCC(C)=O)c(=O)c2c1
inactive: [1] -0.7% | [2] 0.3% | [3] 6%

COc1ccc(NC(=O)C2CCCN2C(=O)OC(C)(C)C)cc1 (centres undefined)
inactive: [1] 4.1% | [2] 0.9% | [3] -2.4%

CC(C)C(CCN1C(=O)CCC1=O)C1CCOC(C)(C)C1 (centres undefined)
inactive: [1] 3% | [2] 0.5% | [3] 0.7%

CC(C)Oc1cccc(C(=O)N2CCCC2)c1
inactive: [1] 2.3% | [2] -0.3% | [3] -5.2%

COc1ccc(C2C3=C(CC(C)(C)CC3=O)N(C)C3=C2C(=O)CC(C)(C)C3)cc1
inactive: [1] 2% | [2] 0.4% | [3] -5.6%

COc1ccc(OC)c(-n2c(Cn3c(-c4ccccn4)nc4ccccc43)n[nH]c2=S)c1
inactive: [1] -3.4% | [2] -0.4% | [3] -0.7%

O=C(c1cc2cc(Br)ccc2o1)N1CCCC1
inactive: [1] -9.1% | [2] -4.2% | [3] -3.2%

CCCCNc1cc(C(=O)O)cc(S(N)(=O)=O)c1Oc1ccccc1
inactive: [1] 2.6% | [2] 1.7% | [3] -3.2%

Cc1oc2ccc(OC(=O)c3cccs3)cc2c1C(=O)OC(C)C
inactive: [1] -0.1% | [2] -1.1% | [3] 3.1%

Cc1cc(OC(=O)CNC(=O)OC(C)(C)C)c2c(C)cc(=O)oc2c1
inactive: [1] -0.2% | [2] -0.7% | [3] 5.4%

COc1ccc(-c2cc(=O)oc3c(C)c(O)c(CN(C)C)cc23)cc1
inactive: [1] 11.3% | [2] 0.6% | [3] -2.1%

CN1CCN(C2=Nc3ccccc3Oc3ccc(Cl)cc32)CC1
inactive: [1] -0.8% | [2] -1.8% | [3] -3.9%

CN1C(=O)NC(c2ccc(O)cc2)C2=C1CN(c1cccc3ccccc13)C2=O (centres undefined)
inactive: [1] 3.2% | [2] -1% | [3] -10.8%

Cc1ccc(C(=O)NC(=S)NCCCN2CCOCC2)cc1
inactive: [1] 3.6% | [2] -1.4% | [3] 6.1%

O=C(COc1ccc2ccc(=O)oc2c1)c1ccccc1
inactive: [1] -5.2% | [2] -1.1% | [3] 1%

O=C1CC(c2ccc(F)cc2)Cc2nc(NCC3CCCO3)ncc21 (centres undefined)
inactive: [1] -1% | [2] 0.1% | [3] -6.1%

O=C(COc1ccc2c(-c3ccccc3)cc(=O)oc2c1)NCc1cccs1
inactive: [1] -0.2% | [2] -0.1% | [3] -6%

O=C(NCCc1c[nH]c2ccccc12)OCCSS(=O)(=O)O
inactive: [1] -4.5% | [2] -0.2% | [3] 3.7%

Cc1ccc(S(=O)(=O)NC(C(=O)Oc2ccc3c(C(F)(F)F)cc(=O)oc3c2)c2ccccc2)cc1 (centres undefined)
inactive: [1] 1.6% | [2] 1.4% | [3] -1.3%

COc1ccc(C2OC[C@H]3O[C@H](O)[C@H](NC(C)=O)[C@@H](O)[C@@H]3O2)cc1 (some centres undefined)
inactive: [1] -3.6% | [2] -1.7% | [3] -9.6%

COc1cc2c(cc1O)CC[C@@H]1[C@@H]2CC[C@]2(C)[C@@H](O)CC[C@@H]12
inactive: [1] -2.1% | [2] -2.2% | [3] -2.9%

COc1c(C=O)c(CCN(C)C(=O)c2ccc(F)cc2)cc2c1OCO2
inactive: [1] 3% | [2] -1.5% | [3] -4.4%

CC1(C)CC(=O)C(C2=NC(C)(C)Cc3ccccc32)=C(O)C1
inactive: [1] 0% | [2] 0.9% | [3] -0.4%

COc1ccc(-c2coc3cc(O)cc(O)c3c2=O)cc1
inactive: [1] 0.3% | [2] -0.7% | [3] 0.1%

COc1ccc2c(c1)CC[C@@H]1[C@@H]2CC[C@]2(C)C(=O)CC[C@@H]12
inactive: [1] -4% | [2] -1.5% | [3] -5%

CC(C)OC(=O)c1ccc(NC(=O)c2cncc(Br)c2)cc1
inactive: [1] -2.9% | [2] -0.1% | [3] 7.4%

COc1cc(C2CC(=O)NC3=C2C(=O)CC(C)(C)C3)ccc1O (centres undefined)
inactive: [1] -1.7% | [2] 0.3% | [3] 0%

C=CCC1(O)C(=O)N2C(=C1C(=O)N1CCOCC1)c1ccccc1CC2(C)C (centres undefined)
inactive: [1] -1.7% | [2] -0.2% | [3] 5.7%

CCNCCC(CCC(C)C)c1ccc2c(c1)OCO2 (centres undefined)
inactive: [1] -3.1% | [2] -1.3% | [3] -0.1%

CC(=O)Nc1ccc(S(=O)(=O)c2ccc(N)cc2)cc1
inactive: [1] -3.7% | [2] -0.4% | [3] -3.2%

O=C(CCC(=O)c1cccs1)c1cccs1
inactive: [1] 3.2% | [2] -1.4% | [3] -3.3%

Cc1ccccc1NC(=O)C1(C)Cc2ccccc2C(=O)O1 (centres undefined)
inactive: [1] 0.3% | [2] 0.5% | [3] -0.2%

COC(=O)c1ccc(NC(=O)c2ccccc2SC)cc1
inactive: [1] -4.7% | [2] -0.2% | [3] -5.4%

COc1ccc(C(=O)CCN2CCc3cc(OC)c(OC)cc3C2)cc1
inactive: [1] -2.2% | [2] -0.3% | [3] -2.9%

COc1ccc(NC2=C(Cl)C(=O)N(c3ccccc3)C2=O)c(OC)c1
inactive: [1] 3.7% | [2] 1% | [3] -0.3%

COc1ccc(OCC(=O)N2c3ccc(C)cc3C3CN(C)CCC32)cc1 (centres undefined)
inactive: [1] -4.9% | [2] -0.7% | [3] -2.6%

— PubChem BioAssay
